FH mod: Identification of activators of human fumarate hydratase by quantitative high-throughput screening | AID 1347055, 2019 | 54,000 tested, 0.22% active | Fumarate hydratase, mitochondrial (Homo sapiens), P07954 | Potency, µM (titrated, usually from 79.9 µM), usual class: inhibitors | FH coupled MDH/diaphorase resazurin fluorescence, 15 min; also: the screen sought activators but most active calls are inhibition curves; nearly all actives have a fitted effect of over 45% in size
GALK inhibitor: inhibitors of human galactokinase (GALK); Potency, µM (titrated, usually from 57.5 µM), usual class: inhibitors; 44,000 tested, under 10 active; P51570; recombinant GALK, Kinase-Glo ATP luminescence, 1 h
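Human GALK (5 nM) was incubated with 35 uM ATP and 100 uM galactose in 20 mM HEPES pH 8.0 with MgCl2, NaCl, DTT and BSA for 1 h at room temperature. Remaining ATP was measured by Kinase-Glo Plus luminescence.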
PTAP-TSG101 blk: inhibitors of HIV-1 PTAP binding to human TSG101, validation; Q99816; Fluorescence polarization, FITC-PTAP peptide/Tsg101, 20 min; Potency, µM (series often up to 115 µM), actives largely listed as inhibitors; 44,000 tested, under 10 active; AID 1347069
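Fluorescence polarization binding of Tsg101 binding domain (10 uM final) to FITC-labeled PTAP-motif peptide (50 nM final) in HEPES pH 7.5/NaCl/Tween 20/EDTA/TCEP buffer; 20 min at r.t. Actives by curve class, <25 µM, efficacy <60% inhibition.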
DRV1 agonist: agonists of human resolvin D1 receptor DRV1 (GPR32); CHO-K1 GPR32 beta-arrestin PathHunter luminescence, 90 min; zero percent set by DMSO-only wells; AID 1346428; 48,000 tested, 2.5% active; activation, % at 76.9 µM; O75388;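 active = activation of at least 60% and not above a set upper limit, about 1 call in 100 departs from these limits; inconclusive = activation of 40% to 60%, or above that upper limit; inactive = activation under 40%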
Target sequence (O75388 whole entry, looked up): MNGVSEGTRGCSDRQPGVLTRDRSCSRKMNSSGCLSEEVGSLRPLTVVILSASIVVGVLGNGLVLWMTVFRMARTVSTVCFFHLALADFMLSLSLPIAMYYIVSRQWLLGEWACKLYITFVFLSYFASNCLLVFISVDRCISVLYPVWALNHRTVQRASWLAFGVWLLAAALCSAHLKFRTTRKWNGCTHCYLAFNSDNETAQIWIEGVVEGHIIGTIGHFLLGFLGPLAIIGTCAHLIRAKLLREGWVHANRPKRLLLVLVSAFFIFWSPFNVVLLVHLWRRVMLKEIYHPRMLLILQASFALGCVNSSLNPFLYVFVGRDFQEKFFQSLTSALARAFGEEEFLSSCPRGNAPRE
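Step 1: seed CHO-K1 GPR32 beta-arrestin cells, 2,500/well, overnight at 37 °C. Step 2: add compounds, 90 min at 37 °C. Step 3: detection reagent, 1 h ambient, then luminescence.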
GALC G270D act: raises human GALC G270D mutant activity in cells; P54803; 145M-Twi-hGALC-G270D cells (Twitcher mouse brain line with human GALC G270D), HMU-beta-Gal fluorescence, 48 h; Potency, µM (series often up to 57.5 µM), actives largely listed as activators; 45,000 tested, 0.1% active; AID 1159614; also: nearly all actives have a fitted effect of over 65% in size
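Brain-derived Twitcher mouse 145M-Twi cells stably expressing human GALC-G270D or wild-type GALC, treated live, then residual GALC activity read by fluorescence of HMU-b-Gal substrate (0.1 mM final) in citrate-phosphate buffer pH 5.2 with sodium taurocholate. Signal increase indicates enhancement.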
B2AR arrestin ag: ADRB2 beta-arrestin recruitment. P07550. HTLA Tango cells, beta-arrestin recruitment, luciferase luminescence, 18 h. Potency, µM (series often up to 46.1 µM), actives largely listed as activators. 44,000 tested, under 10 active. AID 1347077
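Luminescence read-out: arrestin recruitment to recombinant beta2-AR releases tTA, inducing luciferase. Cells exposed 18 hr at 37 degrees C to up to 46 microM compound; %Activity from corrected signal, concentration-response curves classified by r2, magnitude and efficacy.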
Each line names hits and unclear results; the compound was inactive in the other large screens; ! = not confirmed by another sample; [ ] = dose if it differs, or a comment. The list is not random: actives were taken first. Their share in the collection is about 2.8%. Unless noted, calls follow the shape of the dose curve; as a rule, active = well fitted curve in the direction sought with a large enough effect; inconclusive = small, poorly fitted or top-dose-only effect, or another doubt; inactive = no such curve, though single readings can be large; an effect the other way counts as inactive or inconclusive.

CN(C)c1ccc(CNC(=O)Cn2c(=O)oc3cc(S(=O)(=O)N4CCCCCC4)ccc32)cc1	DRV1 agonist 113
C/C=C(/C)C(=O)O[C@H]1[C@H](OC(=O)/C(C)=C\C)[C@@]23C(CC1(C)C)[C@]1(CCC4[C@@]5(C)CC[C@H](O[C@@H]6O[C@H](C(=O)O)[C@@H](O)[C@H](O[C@@H]7O[C@H](CO)[C@H](O)[C@H](O)[C@H]7O[C@@H]7O[C@@H](C)[C@H](O)[C@@H](O)[C@H]7O[C@@H]7OC[C@@H](O)[C@H](O)[C@H]7O)[C@H]6O[C@@H]6O[C@H](CO)[C@H](O)[C@H](O)[C@H]6O)C(C)(C)C5CC[C@@]4(C)[C@]1(C)C[C@H]2O)O[C@H]3O (some centres undefined)	none (no result: GALK inhibitor, PTAP-TSG101 blk, DRV1 agonist, GALC G270D act, B2AR arrestin ag)
CCOC(=O)c1ccc(OCCC2CCN(c3ccc(C)nn3)CC2)cc1	none (no result: GALK inhibitor, PTAP-TSG101 blk, DRV1 agonist, GALC G270D act, B2AR arrestin ag)
Cc1ccc(S(=O)(=O)NCCc2csc(-c3cccc(F)c3)n2)cc1	FH mod inconclusive, DRV1 agonist 80
CCN(CC)C(=O)Cn1c(=O)cc(C)c2c(C)nn(-c3cccc(Cl)c3C)c21	DRV1 agonist 94
Cc1ccc(NC(=O)C(C)C)cc1C1CCN(Cc2ccc(Oc3ccc(F)c(F)c3)cc2)CC1	none (no result: GALK inhibitor, PTAP-TSG101 blk, DRV1 agonist, GALC G270D act, B2AR arrestin ag)
O=C(Cn1c(=O)oc2cc(S(=O)(=O)NCc3ccccc3)ccc21)NCc1ccc(Cl)cc1	none
Cn1c(=O)oc2cc(S(=O)(=O)NC(Cc3ccccc3)C(=O)NCc3ccc(F)cc3)ccc21 (centres undefined)	none
Cc1cccc(NC(=O)CSc2nc3ccc(NC(=O)COc4ccccc4F)cc3s2)c1	none
CCOc1ccc(-c2cc(CCCC(=O)NCCc3cc(OC)c(OC)c(OC)c3)no2)cc1	DRV1 agonist 72
Cc1ccc(NC(=O)Cn2c(=O)ccc3cc(S(=O)(=O)N4CCC(C)CC4)ccc32)cc1C	DRV1 agonist 70
C=CCc1ccccc1OCCSc1nc(-c2ccc(C(C)(C)C)cc2)nc2cc(=O)[nH]n12	none (no result: FH mod, GALC G270D act)
O=C(Nc1cccc(C(=O)Nc2ccc(S(=O)(=O)O)c3cc(S(=O)(=O)O)cc(S(=O)(=O)O)c23)c1)Nc1cccc(C(=O)Nc2ccc(S(=O)(=O)O)c3cc(S(=O)(=O)O)cc(S(=O)(=O)O)c23)c1	FH mod 28µM (no result: GALK inhibitor, PTAP-TSG101 blk, GALC G270D act, B2AR arrestin ag)
Cc1ccc(-n2ncc3c(Nc4cccc(C)c4)ncnc32)cc1	DRV1 agonist inconclusive
C=C(C(=O)OC)C1C(O)CC2(C)C(O)CCC(=O)C2C1O (centres undefined)	none (no result: GALK inhibitor, PTAP-TSG101 blk, DRV1 agonist, GALC G270D act, B2AR arrestin ag)
COc1ccc(NC(=O)Cn2cnc3ccc(S(=O)(=O)N4CCC(C)CC4)cc3c2=O)cc1OC	DRV1 agonist 113
CCOC(=O)CSc1nc2ccc(NC(=O)c3ccc(C)cc3)cc2s1	DRV1 agonist inconclusive
CO[C@H]1C[C@@H]2CC[C@@H](C)[C@@](O)(O2)C(=O)C(=O)N2CCCC[C@H]2C(=O)O[C@H]([C@H](C)C[C@@H]2CC[C@@H](OP(C)(C)=O)[C@H](OC)C2)CC(=O)[C@H](C)/C=C(\C)[C@@H](O)[C@@H](OC)C(=O)[C@H](C)C[C@H](C)/C=C/C=C/C=C/1C	none (no result: GALK inhibitor, PTAP-TSG101 blk, DRV1 agonist, GALC G270D act, B2AR arrestin ag)
CC(=O)N[C@H]1CCN(c2ccc(C3=NOC(CN[S+](=O)([O-])C(C)C)C3)cc2F)C1 (some centres undefined)	none (no result: GALK inhibitor, PTAP-TSG101 blk, DRV1 agonist, GALC G270D act, B2AR arrestin ag)
COc1ccc(Nc2c(-c3cccc(O)c3)nc3cnccn23)cc1	none
O=C(c1ccc(CSc2nc3ccncc3n2Cc2ccc(F)cc2)cc1)N1CCCCCC1	DRV1 agonist 61
Cc1nc2c(-c3ccccc3)c(C)nn2c(C)c1CCC(=O)NCc1cccc(Cl)c1	DRV1 agonist 62
CCc1cccc(CC)c1-n1c(C=C(C)C)c(C(=O)N2CCNCC2)cc(-c2nc(-c3ccc(C(F)(F)F)cc3)cs2)c1=O	none (no result: GALK inhibitor, PTAP-TSG101 blk, DRV1 agonist, GALC G270D act, B2AR arrestin ag)
Cc1cccc(NC(=O)Cn2c(=O)n(CCc3ccccc3)c(=O)c3ccccc32)c1	DRV1 agonist 75
CC(=O)N1CCc2cc(S(=O)(=O)NC(Cc3ccccc3)C(=O)Nc3ccc(Cl)cc3)ccc21 (centres undefined)	DRV1 agonist 96
Cc1ccc(NC(=O)CSc2nc3ccc(NC(=O)c4ccco4)cc3s2)cc1	DRV1 agonist 99
COc1ccccc1CCNC(=O)C(=O)NCC(c1ccco1)S(=O)(=O)c1ccc(C)cc1 (centres undefined)	GALC G270D act 7.9µM
CCOC(=O)c1oc2c(c1C)-c1nn(Cc3ccc(Cl)cc3)cc1CC2	FH mod 32µM[activator]
O=C(CCC1CCN(Cc2ccccc2)CC1)c1ccc2c(c1)NCCCC2	FH mod inconclusive, DRV1 agonist 81 (no result: GALK inhibitor, PTAP-TSG101 blk, B2AR arrestin ag)
CCOc1ccc(C2Nc3c(C)cccc3-c3cc(C)nn32)cc1 (centres undefined)	FH mod inconclusive, GALC G270D act 25µM
COc1ccc(S(=O)(=O)NCCc2csc(-c3ccc(F)cc3)n2)cc1	DRV1 agonist 60
CSC(Cc1ccc(Cl)cc1)C(=O)Nc1ccc(Cl)cc1C(=O)O (centres undefined)	none (no result: GALK inhibitor, PTAP-TSG101 blk, DRV1 agonist, GALC G270D act, B2AR arrestin ag)
COC(=O)c1ccc(NC(=O)C2CCN(C(=O)c3ccc(F)cc3)CC2)cc1	DRV1 agonist 61
CC(C)(C)C(=O)CN1C(=O)[C@H](NC(=O)Nc2cccc(C(=O)O)c2)CN(C2CCCCC2)c2ccccc21	none (no result: GALK inhibitor, PTAP-TSG101 blk, DRV1 agonist, GALC G270D act, B2AR arrestin ag)

Assay outcomes as filed in PubChem BioAssay.
